Measurements taken from PubChem BioAssay (NCATS).
Several values for one entry are separate records, joined by “and”; a condition that tells them apart may be missing. Equal values may be shown once. Results filed as inconclusive are left out. Where a call stands in place of a potency, no number is given. Activity calls are given as the source filed them. Calls follow the shape of the dose curve; as a rule, active = well fitted inhibition curve with a large enough effect; inconclusive = small, poorly fitted or top-dose-only effect; inactive = flat fitted curve, though single readings scatter. Peptide text beside a SMILES is read from it.

system: HACAT; experiment: qHTS assay to identify novel small-molecules to repurpose for Merkel cell carcinoma treatment (AID 1296009); details: MCC and control cell lines, CellTiter-Glo viability, 72 h; at 44.8 µM (top of the series) unless noted; also: nearly all actives have a fitted effect of over 60% in size
Summary of the method: (§1)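 Cell viability measured by CellTiter-Glo following 72 hr compound treatment at 37 degree celsius, with NPC and MIPE libraries tested in 8- and 11-point concentration series.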
Potency is read from the fitted curve at half-maximal effect.

`Cc1cc2cc3c(C)cc(=O)oc3c(C)c2o1` was tested. Which outcome did it give?
The outcome was “inactive”.

With `CN(C)[C@@H](CCOc1cccc2ccccc12)c1ccccc1` as the compound, how does the outcome read?
The outcome was “inactive”.

For `COc1ccc2cc([C@H](C)C(=O)O)ccc2c1`, which outcome is on record?
Its outcome is “inactive”.

For `COc1cc(C(C)=O)ccc1OCCCN1CCC(c2noc3cc(F)ccc23)CC1`, which outcome is on record?
Its outcome is “inactive”.

Which outcome does the source give for `Cc1ccc(C)c(OCCCC(C)(C)C(=O)O)c1` here?
The outcome was “inactive”.

For `Clc1ccc(C(Cn2ccnc2)OCc2ccc(Sc3ccccc3)cc2)c(Cl)c1` (centres undefined), which outcome is on record?
The outcome was “inactive”.

`CS(=O)(=O)OCCCCOS(C)(=O)=O` was tested. Which outcome did it give?
Its outcome is “inactive”.

With `CC(=O)NC[C@H]1CN(c2ccc(N3CCOCC3)c(F)c2)C(=O)O1` as the compound, how does the outcome read?
Its outcome is “inactive”.

How did the outcome turn out when `CC1=C(C)C(=O)C(C(CCCCCC(=O)O)c2ccccc2)=C(C)C1=O` (centres undefined) was run?
The outcome was “inactive”.

How did the outcome turn out when `CCC1=C(C)CN(C(=O)NCCc2ccc(S(=O)(=O)NC(=O)NC3CCC(C)CC3)cc2)C1=O` (centres undefined) was run?
The outcome was “inactive”.

With `Clc1ccc(C(Cn2ccnc2)OCc2c(Cl)cccc2Cl)c(Cl)c1` (centres undefined) as the compound, how does the outcome read?
Its outcome is “inactive”.

Which outcome does the source give for `O=C(O)CCNC(=O)c1ccc(N=Nc2ccc(O)c(C(=O)O)c2)cc1` here?
The outcome was “inactive”.

`Cc1nc(-c2ccc(OCC(C)C)c(C#N)c2)sc1C(=O)O` was tested. Which outcome did it give?
Its outcome is “inactive”.

Which outcome does the source give for `Cc1c(C(=O)NN2CCCCC2)nn(-c2ccc(Cl)cc2Cl)c1-c1ccc(Cl)cc1` here?
Its outcome is “inactive”.

`Cn1c(NCCN(CCO)CCCc2ccc([N+](=O)[O-])cc2)cc(=O)n(C)c1=O` was tested. Which outcome did it give?
Its outcome is “inactive”.

With `CCN(CCO)CCCC(C)Nc1ccnc2cc(Cl)ccc12` (centres undefined) as the compound, how does the outcome read?
Its outcome is “inactive [at 4.96 µM]”.

With `CN(C)C(=O)COC(=O)Cc1ccc(OC(=O)c2ccc(N=C(N)N)cc2)cc1` as the compound, how does the outcome read?
The outcome was “inactive”.

With `CC(=O)Nc1ccc(O)cc1` as the compound, how does the outcome read?
The outcome was “inactive”.

Which outcome does the source give for `COC1=C(OC)C(=O)C(CCCCCCCCCCO)=C(C)C1=O` here?
Its outcome is “inactive”.

`CC1(C)CCC(C)(C)c2cc(NC(=O)c3ccc(C(=O)O)cc3)ccc21` was tested. Which outcome did it give?
Its outcome is “inactive”.

How did the outcome turn out when `COC(=O)C1=C(C)NC(C)=C(C(=O)OCCCN2CCC(c3ccccc3)(c3ccccc3)CC2)C1c1cccc([N+](=O)[O-])c1` (centres undefined) was run?
Its outcome is “inactive”.

How did the outcome turn out when `O=C(NC(Cc1cc(=O)[nH]c2ccccc12)C(=O)O)c1ccc(Cl)cc1` (centres undefined) was run?
Its outcome is “inactive”.

With `CN(c1nccc(=O)[nH]1)C1CCN(c2nc3ccccc3n2Cc2ccc(F)cc2)CC1` as the compound, how does the outcome read?
Its outcome is “inactive”.

`Cc1cc2c(s1)Nc1ccccc1N=C2N1CCN(C)CC1` was tested. Which outcome did it give?
Its outcome is “inactive”.

How did the outcome turn out when `CC1=C(C(=O)O)N2C(=O)[C@@H](NC(=O)[C@H](N)C3=CCC=CC3)[C@H]2SC1` was run?
Its outcome is “inactive”.

`CN(C)c1ccc(O)c2c1C[C@H]1C[C@H]3[C@H](N(C)C)C(=O)C(C(N)=O)=C(O)[C@@]3(O)C(=O)C1=C2O` was tested. Which outcome did it give?
The outcome was “inactive”.

How did the outcome turn out when `Cc1cccc(CN2CCN(C(c3ccccc3)c3ccc(Cl)cc3)CC2)c1` (centres undefined) was run?
The outcome was “inactive”.

Which outcome does the source give for `Cc1ncc([N+](=O)[O-])n1CC(C)O` (centres undefined) here?
Its outcome is “inactive”.

How did the outcome turn out when `COC(=O)N[C@H](C(=O)N[C@@H](Cc1ccccc1)[C@@H](O)CN(Cc1ccc(-c2ccccn2)cc1)NC(=O)[C@@H](NC(=O)OC)C(C)(C)C)C(C)(C)C` was run?
The outcome was “inactive”.

system: HEK293T; experiment: as above; details: MCC and control cell lines, CellTiter-Glo viability, 72 h; at 44.8 µM (top of the series) unless noted
Summary of the method: as §1

`Cc1cc2cc3c(C)cc(=O)oc3c(C)c2o1` was tested. Which outcome did it give?
Its outcome is “inactive”.

Which outcome does the source give for `COc1ccc2cc([C@H](C)C(=O)O)ccc2c1` here?
Its outcome is “inactive”.

With `Clc1ccc(C(Cn2ccnc2)OCc2ccc(Sc3ccccc3)cc2)c(Cl)c1` (centres undefined) as the compound, how does the outcome read?
The outcome was “inactive”.

How did the outcome turn out when `CS(=O)(=O)OCCCCOS(C)(=O)=O` was run?
The outcome was “inactive”.

With `CC1=C(C)C(=O)C(C(CCCCCC(=O)O)c2ccccc2)=C(C)C1=O` (centres undefined) as the compound, how does the outcome read?
Its outcome is “inactive”.

How did the outcome turn out when `CCC1=C(C)CN(C(=O)NCCc2ccc(S(=O)(=O)NC(=O)NC3CCC(C)CC3)cc2)C1=O` (centres undefined) was run?
The outcome was “inactive”.

How did the outcome turn out when `Cn1c(NCCN(CCO)CCCc2ccc([N+](=O)[O-])cc2)cc(=O)n(C)c1=O` was run?
The outcome was “inactive”.

Which outcome does the source give for `CCN(CCO)CCCC(C)Nc1ccnc2cc(Cl)ccc12` (centres undefined) here?
Its outcome is “inactive [at 4.96 µM]”.

How did the outcome turn out when `CN(C)C(=O)COC(=O)Cc1ccc(OC(=O)c2ccc(N=C(N)N)cc2)cc1` was run?
The outcome was “inactive”.

How did the outcome turn out when `CC(=O)Nc1ccc(O)cc1` was run?
Its outcome is “inactive”.

For `CC1(C)CCC(C)(C)c2cc(NC(=O)c3ccc(C(=O)O)cc3)ccc21`, which outcome is on record?
The outcome was “inactive”.

With `Cc1cc2c(s1)Nc1ccccc1N=C2N1CCN(C)CC1` as the compound, how does the outcome read?
The outcome was “inactive”.

`CC1=C(C(=O)O)N2C(=O)[C@@H](NC(=O)[C@H](N)C3=CCC=CC3)[C@H]2SC1` was tested. Which outcome did it give?
Its outcome is “inactive”.

With `Cc1cc(=O)oc2cc(O)ccc12` as the compound, how does the outcome read?
Its outcome is “inactive”.

`Cc1ncc([N+](=O)[O-])n1CC(C)O` (centres undefined) was tested. Which outcome did it give?
The outcome was “inactive”.

How did the outcome turn out when `CNC[C@H](O)c1ccc(O)c(O)c1` was run?
Its outcome is “inactive [at 17.4 µM]”.

`COC(=O)N[C@H](C(=O)N[C@@H](Cc1ccccc1)[C@@H](O)CN(Cc1ccc(-c2ccccn2)cc1)NC(=O)[C@@H](NC(=O)OC)C(C)(C)C)C(C)(C)C` was tested. Which outcome did it give?
Its outcome is “inactive”.

system: MCC-13; experiment: as above; details: MCC and control cell lines, CellTiter-Glo viability, 72 h; series mostly up to 46 µM
Summary of the method: as §1

`Cc1cc2cc3c(C)cc(=O)oc3c(C)c2o1` was tested. Which Potency did it give?
The Potency was “inactive”.

How did the Potency turn out when `CN(C)[C@@H](CCOc1cccc2ccccc12)c1ccccc1` was run?
The Potency was “inactive”.

How did the Potency turn out when `COc1ccc2cc([C@H](C)C(=O)O)ccc2c1` was run?
The Potency was “inactive”.

With `COc1cc(C(C)=O)ccc1OCCCN1CCC(c2noc3cc(F)ccc23)CC1` as the compound, how does the Potency read?
Its Potency is “inactive”.

`Cc1ccc(C)c(OCCCC(C)(C)C(=O)O)c1` was tested. Which Potency did it give?
Its Potency is “inactive”.

Which Potency does the source give for `CCC[C@@H]1C[C@@H](C(=O)N[C@@H]([C@H]2O[C@H](SC)[C@H](O)[C@@H](O)[C@H]2O)[C@@H](C)O)N(C)C1` here?
Its Potency is “inactive”.

For `Clc1ccc(C(Cn2ccnc2)OCc2ccc(Sc3ccccc3)cc2)c(Cl)c1` (centres undefined), which Potency is on record?
Its Potency is “inactive”.

For `CS(=O)(=O)OCCCCOS(C)(=O)=O`, which Potency is on record?
The Potency was “inactive”.

`CC(=O)NC[C@H]1CN(c2ccc(N3CCOCC3)c(F)c2)C(=O)O1` was tested. Which Potency did it give?
Its Potency is “inactive”.

How did the Potency turn out when `CC1=C(C)C(=O)C(C(CCCCCC(=O)O)c2ccccc2)=C(C)C1=O` (centres undefined) was run?
Its Potency is “inactive”.

`COc1cc2nc(N3CCN(C(=O)C4CCCO4)CC3)nc(N)c2cc1OC` (centres undefined) was tested. Which Potency did it give?
Its Potency is “inactive”.

How did the Potency turn out when `CCC1=C(C)CN(C(=O)NCCc2ccc(S(=O)(=O)NC(=O)NC3CCC(C)CC3)cc2)C1=O` (centres undefined) was run?
The Potency was “inactive”.

With `Clc1ccc(C(Cn2ccnc2)OCc2c(Cl)cccc2Cl)c(Cl)c1` (centres undefined) as the compound, how does the Potency read?
The Potency was “inactive”.

`O=C(O)CCNC(=O)c1ccc(N=Nc2ccc(O)c(C(=O)O)c2)cc1` was tested. Which Potency did it give?
Its Potency is “inactive”.

How did the Potency turn out when `Cc1nc(-c2ccc(OCC(C)C)c(C#N)c2)sc1C(=O)O` was run?
The Potency was “inactive”.

Which Potency does the source give for `Cc1c(C(=O)NN2CCCCC2)nn(-c2ccc(Cl)cc2Cl)c1-c1ccc(Cl)cc1` here?
The Potency was “inactive”.

Which Potency does the source give for `Cn1c(NCCN(CCO)CCCc2ccc([N+](=O)[O-])cc2)cc(=O)n(C)c1=O` here?
Its Potency is “inactive”.

With `CCN(CCO)CCCC(C)Nc1ccnc2cc(Cl)ccc12` (centres undefined) as the compound, how does the Potency read?
Its Potency is “inactive”.

Which Potency does the source give for `CN(C)C(=O)COC(=O)Cc1ccc(OC(=O)c2ccc(N=C(N)N)cc2)cc1` here?
The Potency was “inactive”.

How did the Potency turn out when `CC(=O)Nc1ccc(O)cc1` was run?
Its Potency is “inactive”.

With `COC1=C(OC)C(=O)C(CCCCCCCCCCO)=C(C)C1=O` as the compound, how does the Potency read?
The Potency was “inactive”.

How did the Potency turn out when `COC(=O)[C@H](Cc1ccccc1)NC(=O)[C@@H](N)CC(=O)O` (H-Asp-Phe-OMe) was run?
Its Potency is “inactive”.

Which Potency does the source give for `CC1(C)CCC(C)(C)c2cc(NC(=O)c3ccc(C(=O)O)cc3)ccc21` here?
Its Potency is “inactive”.

With `COC(=O)C1=C(C)NC(C)=C(C(=O)OCCCN2CCC(c3ccccc3)(c3ccccc3)CC2)C1c1cccc([N+](=O)[O-])c1` (centres undefined) as the compound, how does the Potency read?
Its Potency is “inactive”.

With `O=C(NCC1CCCCN1)c1cc(OCC(F)(F)F)ccc1OCC(F)(F)F` (centres undefined) as the compound, how does the Potency read?
The Potency was “inactive”.

Which Potency does the source give for `CCCS(=O)c1ccc2nc(NC(=O)OC)[nH]c2c1` (centres undefined) here?
Its Potency is “inactive”.

Which Potency does the source give for `O=C(NC(Cc1cc(=O)[nH]c2ccccc12)C(=O)O)c1ccc(Cl)cc1` (centres undefined) here?
The Potency was “inactive”.

How did the Potency turn out when `CCN(CC)C(=S)SSC(=S)N(CC)CC` was run?
The Potency was 2.09 µM (active) and 111 nM (active) and 944 nM (active).

How did the Potency turn out when `CN(c1nccc(=O)[nH]1)C1CCN(c2nc3ccccc3n2Cc2ccc(F)cc2)CC1` was run?
Its Potency is “inactive”.

With `Cc1cc2c(s1)Nc1ccccc1N=C2N1CCN(C)CC1` as the compound, how does the Potency read?
The Potency was “inactive”.

Which Potency does the source give for `CC1=C(C(=O)O)N2C(=O)[C@@H](NC(=O)[C@H](N)C3=CCC=CC3)[C@H]2SC1` here?
Its Potency is “inactive”.

With `Cc1cc(=O)oc2cc(O)ccc12` as the compound, how does the Potency read?
Its Potency is “inactive”.

Which Potency does the source give for `CN(C)c1ccc(O)c2c1C[C@H]1C[C@H]3[C@H](N(C)C)C(=O)C(C(N)=O)=C(O)[C@@]3(O)C(=O)C1=C2O` here?
Its Potency is “inactive”.

How did the Potency turn out when `Cc1cccc(CN2CCN(C(c3ccccc3)c3ccc(Cl)cc3)CC2)c1` (centres undefined) was run?
The Potency was “inactive”.

With `Cc1ncc([N+](=O)[O-])n1CC(C)O` (centres undefined) as the compound, how does the Potency read?
The Potency was “inactive”.

For `CNC[C@H](O)c1ccc(O)c(O)c1`, which Potency is on record?
Its Potency is “inactive”.

How did the Potency turn out when `Clc1ccc(C(Cn2ccnc2)OCc2ccsc2Cl)c(Cl)c1` (centres undefined) was run?
The Potency was “inactive”.

Which Potency does the source give for `COC(=O)N[C@H](C(=O)N[C@@H](Cc1ccccc1)[C@@H](O)CN(Cc1ccc(-c2ccccn2)cc1)NC(=O)[C@@H](NC(=O)OC)C(C)(C)C)C(C)(C)C` here?
Its Potency is “inactive”.
